Measured values reported in PubChem BioAssay.
Values joined by “and” are separate entries in the source; they are usually repeats but may differ in a detail not shown here. Equal entries are not always repeated. Inconclusive results are not listed. Active and inactive are the calls of the source.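 Rule for the calls, unless noted: active = normalized viability below 100% at a tested concentration; inactive = the rest.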

Columns and labels:
[1] = viability loss in pontine glioma line – cell-based, SU-DIPG-XVII, MIPE5.0, CellTiter-Glo, qHTS, dose response (AID 1347060; cut-off not given, nearly all actives have AC50 up to about 26 µM;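 for AC50: cells exposed to compound for 48 hours before viability readout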); conditions: CellTiter-Glo ATP luminescence
[2] = viability loss in pontine glioma line – cell-based, JHH-DIPG-1, MIPE4.0, CellTiter-Glo, qHTS, dose response (AID 1347062; cut-off not given, nearly all actives have AC50 up to about 27 µM;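 for AC50: cells exposed to compound for two days before readout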); conditions: JHH-DIPG-1 viability, CellTiter-Glo ATP luminescence
[3] = viability loss in pontine glioma line – cell-based, SU-DIPG-IV, MIPE4.0, CellTiter-Glo, qHTS, dose response (AID 1347063; cut-off not given, nearly all actives have AC50 up to about 30 µM;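 note: compound exposure lasted 48 hours before the viability readout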); conditions: CellTiter-Glo ATP luminescence
[4] = viability loss in pontine glioma line – cell-based, SU-DIPG-XIII, MIPE5.0, CellTiter-Glo, qHTS, dose response (AID 1347064; cut-off not given, nearly all actives have AC50 up to about 23 µM;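 for AC50: cells exposed to compound for 48 hours before the viability read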); conditions: CellTiter-Glo ATP luminescence
[5] = viability loss in pontine glioma line – cell-based, SU-DIPG-XXV, MIPE5.0, CellTiter-Glo, qHTS, dose response (AID 1347065; cut-off not given, nearly all actives have AC50 up to about 26 µM;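 note: cells exposed to compound for 48 hours before ATP readout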); conditions: CellTiter-Glo ATP luminescence
[6] = JHH-DIPG-1 glioma cell viability, MIPE5.0 library, CellTiter-Glo luminescence, qHTS (AID 1347067; cut-off not given, nearly all actives have AC50 up to about 26 µM;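 note: cells exposed to compound for 48 hours before readout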); conditions: JHH-DIPG-1 glioma viability, CellTiter-Glo ATP luminescence
[7] = growth inhibition of DIPG cells – cell-based, MIPE5.0 library, qHTS (AID 1347068; cut-off not given, nearly all actives have IC50 up to about 30 µM;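 for IC50: cells exposed to compound for 48 hours before viability readout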); conditions: SU-DIPG-XXV viability
[8] = P. berghei load reduction in hepatocytes – cell-based, HepG2, luciferase luminescence, HepG2 viability, primary screen (AID 624349; in the data active = parasite load remaining mostly below about 12%, no sharp cut-off; inactive = mostly above about 10%;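 note: 100% = mean of DMSO negative control wells on the same plate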); conditions: P. berghei liver stage in HepG2, luciferase luminescence, concentration not given here; parasite load remaining: stronger effect = lower value; viability: measured here: HepG2 viability without parasites
[9] = growth inhibition of DIPG cells – cell-based, MIPE4.0 library, CellTiter-Glo luminescence, qHTS (AID 1347066; cut-off not given, nearly all actives have AC50 up to about 30 µM;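 note: cells exposed to compound for 48 hours before readout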); conditions: SU-DIPG-VI viability, CellTiter-Glo ATP luminescence
[10] = compounds altering HSF1 focus formation in cells – imaging, Selleck Cancer Library (AID 1347162; in the data active = plate-normalised HSF1 focus index below about 0.46); conditions: human cells, HSF1 nuclear foci imaging, at 10 µM; SSMD: measured here: HSF1 foci SSMD mean; cell count: measured here: cell number; plate-normalised HSF1 focus index: stronger effect = lower value
[11] = viability loss with induced miR-34 in A549 – imaging, A549 dox-inducible miR-34, nuclei and caspase counts, primary screen (AID 1347080;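 active = compounds whose cell count with miR-34 switched on is under 0.7 times the count with it off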); conditions: A549 miR-34 inducible, Hoechst nuclei count, 48 h
[12] = MELAS cybrid and Rieske KO viability enhancers – cell-based, MELAS cybrids, Rieske KO mouse fibroblasts, CellTiter-Glo, primary screen (AID 1508586;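 active = mean z-score across replicates of 1.96 or higher in either the MELAS or the Rieske mutant cell line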;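 note: z relative to plate mean and SD of compound and empty wells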); conditions: low glucose
[13] = drug combination growth inhibition, ovarian cancer – cell-based, oncology-focused library, rucaparib conditional, profiling panel (AID 1508598); conditions: patient-derived ovarian cancer cells, CellTiter-Glo viability, 144 h, stronger effect = lower value
[14] = stronger effect = lower value, cell number ratio, induced over uninduced
[15] = measured here: relative caspase fold change +Dox/-Dox
[16] = measured here: total cells with miR-34 induction, stronger effect = lower value
[17] = measured here: total cells without miR-34 induction
[18] = MELAS cybrid survival, CellTiter-Glo 48 h, stronger effect = higher value
[19] = Rieske KO mouse fibroblast survival, CellTiter-Glo 72 h

With `Cc1cc(OCCCS(C)(=O)=O)cc(C)c1-c1cccc(COc2ccc3c(c2)OC[C@H]3CC(=O)O)c1` the outcome [1] was “inactive”, the outcome [2] was “inactive” and the outcome [3] was “inactive”. For the same molecule, the outcome [4] was “inactive”, the outcome [5] was “inactive” and the outcome [6] was “inactive”. For the same molecule, the outcome [7] was “inactive”.

With `Cc1[nH]c(/C=C2\C(=O)Nc3ccc(S(=O)(=O)N(C)c4cccc(Cl)c4)cc32)c(C)c1C(=O)N1CCN(C)CC1` the parasite load remaining [8] was 38.5% (inactive), the viability [8] was 69.6% and the AC50 [1] was 9.34 µM (active). The AC50 [2] was 20.9 µM (active), the AC50 [3] was 23.5 µM (active) and the AC50 [4] was 7.42 µM (active). For the same molecule, the AC50 [5] was 7.42 µM (active), the AC50 [9] was 11.8 µM (active) and the AC50 [6] was 8.33 µM (active). For the same molecule, the SSMD [10] was 1.63, the cell count [10] was 7040 and the plate-normalised HSF1 focus index [10] was 1.1 (inactive).

In the case of `CCN(CC)CCCCNc1ncc2cc(-c3cc(OC)cc(OC)c3)c(NC(=O)NC(C)(C)C)nc2n1`, the AC50 [1] is reported as 0.468 µM (active), the AC50 [2] is reported as 26.4 µM (active) and the AC50 [3] is reported as 16.6 µM (active). For the same molecule, the AC50 [4] was 0.372 µM (active), the AC50 [5] was 0.372 µM (active) and the AC50 [6] was 16.6 µM (active). For the same molecule, the IC50 [7] was 3.32 µM (active), the fold change [11, 14] was 0.886 (inactive) and 0.737 (inactive) and the fold change [11, 15] was 1.64 and 1.42. The cell count [11, 16] was 4880 and 4370, the cell count [11, 17] was 5500 and 5930 and the SSMD [10] was -4.74. For the same molecule, the cell count [10] was 7260, the plate-normalised HSF1 focus index [10] was 0.703 (inactive) and the z-score [12, 18] was -0.712 (inactive). For the same molecule, the z-score [12, 19] was 0.5, the viability ([13]; at 0.000305 µM, OCI-C5x cells, with rucaparib 10 µM, 100% = cells with rucaparib alone) was 117% (inactive) and the viability ([13]; at 0.000305 µM, OCI-C5x cells, without rucaparib) was 103% (inactive). The viability ([13]; at 0.000305 µM, OCI-P5x cells, with rucaparib 20 µM, 100% = cells with rucaparib alone) was 96.8% (active), the viability ([13]; at 0.000305 µM, OCI-P5x cells, without rucaparib) was 89.9% (active) and the viability ([13]; at 0.00122 µM, OCI-C5x cells, with rucaparib 10 µM, 100% = cells with rucaparib alone) was 105% (inactive). For the same molecule, the viability ([13]; at 0.00122 µM, OCI-C5x cells, without rucaparib) was 104% (inactive), the viability ([13]; at 0.00122 µM, OCI-P5x cells, with rucaparib 20 µM, 100% = cells with rucaparib alone) was 105% (inactive) and the viability ([13]; at 0.00122 µM, OCI-P5x cells, without rucaparib) was 98.6% (active). The viability ([13]; at 0.00488 µM, OCI-C5x cells, with rucaparib 10 µM, 100% = cells with rucaparib alone) was 118% (inactive), the viability ([13]; at 0.00488 µM, OCI-C5x cells, without rucaparib) was 110% (inactive) and the viability ([13]; at 0.00488 µM, OCI-P5x cells, with rucaparib 20 µM, 100% = cells with rucaparib alone) was 104% (inactive). For the same molecule, the viability ([13]; at 0.00488 µM, OCI-P5x cells, without rucaparib) was 101% (inactive), the viability ([13]; at 0.0195 µM, OCI-C5x cells, with rucaparib 10 µM, 100% = cells with rucaparib alone) was 118% (inactive) and the viability ([13]; at 0.0195 µM, OCI-C5x cells, without rucaparib) was 108% (inactive). For the same molecule, the viability ([13]; at 0.0195 µM, OCI-P5x cells, with rucaparib 20 µM, 100% = cells with rucaparib alone) was 109% (inactive), the viability ([13]; at 0.0195 µM, OCI-P5x cells, without rucaparib) was 108% (inactive) and the viability ([13]; at 0.0781 µM, OCI-C5x cells, with rucaparib 10 µM, 100% = cells with rucaparib alone) was 120% (inactive). The viability ([13]; at 0.0781 µM, OCI-C5x cells, without rucaparib) was 113% (inactive), the viability ([13]; at 0.0781 µM, OCI-P5x cells, with rucaparib 20 µM, 100% = cells with rucaparib alone) was 113% (inactive) and the viability ([13]; at 0.0781 µM, OCI-P5x cells, without rucaparib) was 104% (inactive). For the same molecule, the viability ([13]; at 0.313 µM, OCI-C5x cells, with rucaparib 10 µM, 100% = cells with rucaparib alone) was 120% (inactive), the viability ([13]; at 0.313 µM, OCI-C5x cells, without rucaparib) was 115% (inactive) and the viability ([13]; at 0.313 µM, OCI-P5x cells, with rucaparib 20 µM, 100% = cells with rucaparib alone) was 105% (inactive). For the same molecule, the viability ([13]; at 0.313 µM, OCI-P5x cells, without rucaparib) was 101% (inactive), the viability ([13]; at 1.25 µM, OCI-C5x cells, with rucaparib 10 µM, 100% = cells with rucaparib alone) was 140% (inactive) and the viability ([13]; at 1.25 µM, OCI-C5x cells, without rucaparib) was 126% (inactive). For the same molecule, the viability ([13]; at 1.25 µM, OCI-P5x cells, with rucaparib 20 µM, 100% = cells with rucaparib alone) was 100% (inactive), the viability ([13]; at 1.25 µM, OCI-P5x cells, without rucaparib) was 105% (inactive) and the viability ([13]; at 5 µM, OCI-C5x cells, with rucaparib 10 µM, 100% = cells with rucaparib alone) was 140% (inactive). The viability ([13]; at 5 µM, OCI-C5x cells, without rucaparib) was 85.3% (active), the viability ([13]; at 5 µM, OCI-P5x cells, with rucaparib 20 µM, 100% = cells with rucaparib alone) was 74.6% (active) and the viability ([13]; at 5 µM, OCI-P5x cells, without rucaparib) was 68.4% (active).

In the case of `OCc1ccc(-c2ccc(-c3ccc(CO)s3)o2)s1`, the AC50 [1] is reported as 14.8 µM (active), the AC50 [2] is reported as 20.9 µM (active) and the AC50 [3] is reported as 18.7 µM (active). The AC50 [4] was 16.6 µM (active), the AC50 [5] was 23.5 µM (active) and the AC50 [6] was 16.6 µM (active). For the same molecule, the fold change [11, 14] was 0.99 (inactive) and 0.88 (inactive), the fold change [11, 15] was 0.768 and 1.19 and the cell count [11, 16] was 3070 and 2470. The cell count [11, 17] was 3100 and 2800, the z-score [12, 18] was -0.467 (inactive) and the z-score [12, 19] was 0.342.
